{"source": "ChEMBL document CHEMBL3988442", "about": "“University of Dundee, Small-Polar-MMV Screening Library” (2021)", "test_system": "Leishmania donovani", "assay": "Leishmania intramacrophage assay", "assay_type": "functional, organism-based", "set-up": "scale not given: in the data most compounds retested in dose-response had high values", "note": "Out of some 69,000 compounds screened, about 1,000 (1.4%) showed an effect of 50% or more. This is one part of a sample in which strong results are shown more often than they occur.", "data": [{"smiles": "CCNC(=O)c1sccc1N(C)S(=O)(=O)c1ccc(Cl)cc1", "values": [{"measurement": "Percent Effect", "setting": "30.3 µM, […]", "value": 2.943, "unit": "%"}]}, {"smiles": "Cc1ccc(C(=O)NC(C)CN2CCCC2=O)c(=O)[nH]1", "note": "(stereo not drawn)", "values": [{"measurement": "Percent Effect", "setting": "30 µM, 30.03 µM", "value": 6.193, "unit": "%"}]}, {"smiles": "Cc1ccc(C(=O)NC(CN2CCCC2=O)c2ccccc2)c(=O)[nH]1", "note": "(stereo not drawn)", "values": [{"measurement": "Percent Effect", "setting": "30 µM, 30.03 µM", "value": -14.78, "unit": "%"}]}, {"smiles": "Cc1ccc(C(=O)NCC(C)CN2CCCC2=O)c(=O)[nH]1", "note": "(stereo not drawn)", "values": [{"measurement": "Percent Effect", "setting": "30.3 µM, […]", "value": 59.27, "unit": "%"}]}, {"smiles": "Nc1nc(N)c2c(n1)OC1(CCCN(Cc3nccs3)CC1)C2", "note": "(stereo not drawn)", "values": [{"measurement": "Percent Effect", "setting": "30.3 µM, […]", "value": 27.22, "unit": "%"}]}, {"smiles": "Cc1cc(CN(C)c2nc(-c3ccco3)nc3c2CCN(C)CC3)on1", "values": [{"measurement": "Percent Effect", "setting": "30.3 µM, […]", "value": -83.89, "unit": "%"}]}, {"smiles": "Cc1nonc1CN(C)c1nc(-c2ccco2)nc2c1CCN(C)CC2", "values": [{"measurement": "Percent Effect", "setting": "30.3 µM, […]", "value": 55.96, "unit": "%"}]}, {"smiles": "Cc1noc(CN(C)c2nc(-c3ccco3)nc3c2CCN(C)CC3)n1", "values": [{"measurement": "Percent Effect", "setting": "30.3 µM, […]", "value": -34.19, "unit": "%"}]}, {"smiles": "Cc1cccc(CN2C(=O)CO[C@@H]3CN(Cc4cnn(C)c4)C[C@H]32)c1.O=C(O)C(F)(F)F.O=C(O)C(F)(F)F", "values": [{"measurement": "Percent Effect", "setting": "30.3 µM, […]", "value": 15.94, "unit": "%"}]}, {"smiles": "CC(C)(C)CNC(=O)c1ccc(C(=O)O)cc1", "values": [{"measurement": "Percent Effect", "setting": "30.3 µM, […]", "value": 40.51, "unit": "%"}]}, {"smiles": "CC(C)(C)CNC(=O)c1ccc(C(=O)O)nc1", "values": [{"measurement": "Percent Effect", "setting": "30.3 µM, […]", "value": 60.75, "unit": "%"}]}, {"smiles": "CC(C)(C)CNC(=O)c1ccc(C(=O)O)cn1", "values": [{"measurement": "Percent Effect", "setting": "30.3 µM, […]", "value": -11.9, "unit": "%"}]}, {"smiles": "Cc1ccc(-c2ncc(CN3CCOC(c4ccco4)C3)s2)o1", "note": "(stereo not drawn)", "values": [{"measurement": "Percent Effect", "setting": "30.3 µM, […]", "value": -6.468, "unit": "%"}]}, {"smiles": "COC(=O)CCCN(C)C(c1cccnc1)c1ccc(F)cc1F", "note": "(stereo not drawn)", "values": [{"measurement": "Percent Effect", "setting": "30.3 µM, […]", "value": 21.57, "unit": "%"}]}, {"smiles": "CC(C)N1CC(c2ncc(-c3ccc4c(c3)OCCO4)[nH]2)CC1=O", "note": "(stereo not drawn)", "values": [{"measurement": "Percent Effect", "setting": "30.3 µM, […]", "value": 26.45, "unit": "%"}]}, {"smiles": "Cc1ccc(CCN[C@@H]2c3ccccc3C3(CCNCC3)[C@H]2O)s1", "values": [{"measurement": "Percent Effect", "setting": "30.3 µM, […]", "value": 84.2, "unit": "%"}]}, {"smiles": "COc1ccccc1CCN[C@@H]1c2ccccc2C2(CCNCC2)[C@H]1O", "values": [{"measurement": "Percent Effect", "setting": "30.3 µM, […]", "value": 35.47, "unit": "%"}]}, {"smiles": "O[C@H]1[C@H](NCCc2ccccn2)c2ccccc2C12CCNCC2", "values": [{"measurement": "Percent Effect", "setting": "30.3 µM, […]", "value": -16.64, "unit": "%"}]}, {"smiles": "CNC(=O)[C@@H]1C[C@H]2CN(Cc3csc(C)n3)C[C@H]2N1C(C)C.O=C(O)C(F)(F)F.O=C(O)C(F)(F)F", "values": [{"measurement": "Percent Effect", "setting": "30.3 µM, […]", "value": 29.27, "unit": "%"}]}, {"smiles": "CC(C)C(C)N1Cc2cccc(NCC(=O)N(C)C)c2C1", "note": "(stereo not drawn)", "values": [{"measurement": "Percent Effect", "setting": "30.3 µM, […]", "value": 29.96, "unit": "%"}]}, {"smiles": "CC(C)N1Cc2cccc(NCC(=O)N(C)C3CCCCC3)c2C1", "values": [{"measurement": "Percent Effect", "setting": "30.3 µM, […]", "value": 17.74, "unit": "%"}]}, {"smiles": "CC(C)N1Cc2cccc(NCC(=O)N(C)C)c2C1", "values": [{"measurement": "Percent Effect", "setting": "30.3 µM, […]", "value": 62.8, "unit": "%"}]}, {"smiles": "Cc1cc(NC(=O)NCC2COc3ccccc3C2)no1", "note": "(stereo not drawn)", "values": [{"measurement": "Percent Effect", "setting": "30 µM", "value": -28.91, "unit": "%"}]}, {"smiles": "Fc1ccccc1CN1C[C@H](OCC2CCOCC2)[C@H]2OCCC[C@H]21.O=C(O)C(F)(F)F", "values": [{"measurement": "Percent Effect", "setting": "30.3 µM, […]", "value": -19.24, "unit": "%"}]}, {"smiles": "CN(C)C(=O)CO[C@@H]1CN(Cc2ccccc2F)[C@@H]2CCCO[C@@H]21.O=C(O)C(F)(F)F", "values": [{"measurement": "Percent Effect", "setting": "30.3 µM, […]", "value": 10.19, "unit": "%"}]}, {"smiles": "Cc1cccc(CN2CCO[C@H]3[C@@H](OCc4ccncc4)CC[C@@H]32)n1.O=C(O)C(F)(F)F.O=C(O)C(F)(F)F.O=C(O)C(F)(F)F", "values": [{"measurement": "Percent Effect", "setting": "30.3 µM, […]", "value": 12.49, "unit": "%"}]}, {"smiles": "Fc1ccccc1CN1C[C@@H](OCc2ccncc2)[C@H]2OCCC[C@H]21.O=C(O)C(F)(F)F.O=C(O)C(F)(F)F", "values": [{"measurement": "Percent Effect", "setting": "30 µM, 30.03 µM", "value": 54.27, "unit": "%"}]}, {"smiles": "COc1ccc(CN2CCO[C@H]3[C@H](OCc4ccncc4)CC[C@@H]32)cc1.O=C(O)C(F)(F)F.O=C(O)C(F)(F)F", "values": [{"measurement": "Percent Effect", "setting": "30.3 µM, […]", "value": 60.6, "unit": "%"}]}, {"smiles": "Fc1ccc(CN2CCO[C@H]3[C@H](OCc4ccncc4)CC[C@@H]32)cc1.O=C(O)C(F)(F)F.O=C(O)C(F)(F)F", "values": [{"measurement": "Percent Effect", "setting": "30.3 µM, […]", "value": 43.4, "unit": "%"}]}, {"smiles": "Cn1cc(S(=O)(=O)N(Cc2ccc(F)cc2F)C2CC2)cc1C(N)=O", "values": [{"measurement": "Percent Effect", "setting": "30.3 µM, […]", "value": 34.27, "unit": "%"}]}, {"smiles": "CNS(=O)(=O)CC1CCCN1C(=O)c1ccc(C)c(C)c1", "note": "(stereo not drawn)", "values": [{"measurement": "Percent Effect", "setting": "30.3 µM, […]", "value": -9.061, "unit": "%"}]}, {"smiles": "O=c1cc(-c2ccccc2)nc2n1CCCCC2", "values": [{"measurement": "Percent Effect", "setting": "30.3 µM, […]", "value": -39.42, "unit": "%"}]}, {"smiles": "COCC(=O)NCc1cc2n(n1)CCCN(CCCC1CCCC1)C2", "values": [{"measurement": "Percent Effect", "setting": "30.3 µM, […]", "value": 20.98, "unit": "%"}]}, {"smiles": "COCC(=O)N1CCC2(CCN(c3cnn(C)c3)C2=O)C1", "note": "(stereo not drawn)", "values": [{"measurement": "Percent Effect", "setting": "30.3 µM, […]", "value": 13.44, "unit": "%"}]}, {"smiles": "O=C([C@@H]1C[C@@H]2CCN(C3CCOCC3)C[C@@H]2O1)N1CCOCC1", "values": [{"measurement": "Percent Effect", "setting": "30.3 µM, […]", "value": 9.764, "unit": "%"}]}, {"smiles": "Cc1nn(C)cc1CN(C)C(=O)c1cnccn1", "values": [{"measurement": "Percent Effect", "setting": "30.3 µM, […]", "value": -25.04, "unit": "%"}]}, {"smiles": "CCC(=O)NCCNC(=O)c1nn(C)c(C)c1Cl", "values": [{"measurement": "Percent Effect", "setting": "30.3 µM, […]", "value": -0.8741, "unit": "%"}]}, {"smiles": "CCN1CCN(C[C@@H]2CN(c3ncccc3Cl)C[C@@H]2CO)CC1", "values": [{"measurement": "Percent Effect", "setting": "30.3 µM, […]", "value": 25.54, "unit": "%"}]}, {"smiles": "CCN1CCN(C[C@@H]2CN(c3ncc(Cl)cc3F)C[C@@H]2CO)CC1", "values": [{"measurement": "Percent Effect", "setting": "30.3 µM, […]", "value": 46.16, "unit": "%"}]}, {"smiles": "CCN1CCN(C[C@@H]2CN(c3ncc(Cl)cc3Cl)C[C@@H]2CO)CC1", "values": [{"measurement": "Percent Effect", "setting": "30.3 µM, […]", "value": 62.72, "unit": "%"}]}, {"smiles": "O=C(NCCc1nccs1)[C@H](c1ccccc1)n1cnnn1", "values": [{"measurement": "Percent Effect", "setting": "30.3 µM, […]", "value": 10.58, "unit": "%"}]}, {"smiles": "CCCNc1cc(-c2c[nH]nc2C2CCN(C(=O)C3CCC3)C2)ccn1", "note": "(stereo not drawn)", "values": [{"measurement": "Percent Effect", "setting": "30.3 µM, […]", "value": 53.3, "unit": "%"}]}, {"smiles": "CC(=O)N1CCC(c2n[nH]cc2-c2ccnc(N)c2)C1", "note": "(stereo not drawn)", "values": [{"measurement": "Percent Effect", "setting": "30.3 µM, […]", "value": 29.98, "unit": "%"}]}, {"smiles": "CC(C)OCC(=O)N1CCC(c2ncncc2-c2ccnc(N)c2)C1", "note": "(stereo not drawn)", "values": [{"measurement": "Percent Effect", "setting": "30.3 µM, […]", "value": -5.314, "unit": "%"}]}, {"smiles": "CC(C)Nc1cc(-c2c[nH]nc2C2CCN(C(=O)C3CCC3)C2)ccn1", "note": "(stereo not drawn)", "values": [{"measurement": "Percent Effect", "setting": "30.3 µM, […]", "value": 63.06, "unit": "%"}]}, {"smiles": "Cc1c[nH]nc1C1CCN(C(=O)C2CCOCC2)C1", "note": "(stereo not drawn)", "values": [{"measurement": "Percent Effect", "setting": "30.3 µM, […]", "value": -3.336, "unit": "%"}]}, {"smiles": "Nc1cc(-c2c[nH]nc2C2CCN(C(=O)C3CCCC3)C2)ccn1", "note": "(stereo not drawn)", "values": [{"measurement": "Percent Effect", "setting": "30.3 µM, […]", "value": 42.83, "unit": "%"}]}, {"smiles": "Nc1cc(-c2c[nH]nc2C2CCCCN2C(=O)C2CCCC2)ccn1", "note": "(stereo not drawn)", "values": [{"measurement": "Percent Effect", "setting": "30.3 µM, […]", "value": 12.99, "unit": "%"}]}, {"smiles": "CC(C)N1CCC(c2n[nH]cc2-c2ccnc(N)c2)C1", "note": "(stereo not drawn)", "values": [{"measurement": "Percent Effect", "setting": "30.3 µM, […]", "value": 28.17, "unit": "%"}]}, {"smiles": "Cc1c[nH]nc1C1CCN(C(=O)C2CCCC2)C1", "note": "(stereo not drawn)", "values": [{"measurement": "Percent Effect", "setting": "30.3 µM, […]", "value": -28.74, "unit": "%"}]}, {"smiles": "CC(C)Nc1cc(-c2c[nH]nc2C2CCN(C(=O)C3CC3)C2)ccn1", "note": "(stereo not drawn)", "values": [{"measurement": "Percent Effect", "setting": "30.3 µM, […]", "value": 49.22, "unit": "%"}]}, {"smiles": "CN1CCC(c2n[nH]cc2-c2ccnc(N)c2)C1", "note": "(stereo not drawn)", "values": [{"measurement": "Percent Effect", "setting": "30.3 µM, […]", "value": 52.81, "unit": "%"}]}, {"smiles": "CC(C)CNc1cc(-c2c[nH]nc2C2CCN(C(=O)C3CC3)C2)ccn1", "note": "(stereo not drawn)", "values": [{"measurement": "Percent Effect", "setting": "30.3 µM, […]", "value": 60.8, "unit": "%"}]}]}
